# In PubChem BioAssay AID449762 (Southern Research Specialized Biocontainment Screening …, 2010):
# The campaign covered roughly 330,000 compounds. About 1,900 (0.58%) were called active. Another 4% or so got no clear call; they are omitted. No stated cut-off is given here; in the data, inconclusive means inhibition above about 70% without an active follow-up result; inactive means below that. Not all results are given here. Potency and affinity values are given separately.
# Test: M. tuberculosis growth inhibition, HTS (AID 449762);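 further: bacterial growth assessed after seven days of incubation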
# Conditions: M. tuberculosis H37Rv growth inhibition, 7H9 media; at 25 µM; hits give high values
row,SMILES,inhibition
1,Cc1c(NC(=O)c2noc3c2CCc2ccccc2-3)c(=O)n(-c2ccccc2)n1C,43% (inactive)
2,COc1ccc2c(c1)CCc1c(C(=O)Nc3c(C)nn(Cc4ccccc4)c3C)noc1-2,0.29% (inactive)
3,CC(C)(C)c1nnc(NC(=O)CCS(=O)(=O)Cc2ccccc2)s1,-8.95% (inactive)
4,O=C(Cc1ccc(Br)cc1)NC1CCSC1=O (configuration not stated),-3.33% (inactive)
5,O=C(c1cccs1)N1CCN(c2cccc(Cl)c2)CC1,0.26% (inactive)
6,O=C(Cn1ccsc1=NC(=O)C(F)(F)F)c1ccccc1,-3.48% (inactive)
7,CC(=O)NC12CC3CC(C1)CC(C(=O)Nc1nc4ccc(S(C)(=O)=O)cc4s1)(C3)C2,-8.67% (inactive)
8,CC(=O)NC12CC3CC(C1)CC(C(=O)Nc1nccs1)(C3)C2,-0.32% (inactive)
9,Cc1ccc2c(c1)c(C1=NC(=S)NC1=O)c(O)n2C,-2.95% (inactive)
10,Cn1c(O)c(C2=c3ccccc3=NC2=O)[nH]c1=S,37% (inactive)
11,C/C(=N\NC(=O)c1ccc(Cn2cc([N+](=O)[O-])cn2)o1)c1cccc(NC(=O)c2cccnc2)c1,-0.38% (inactive)
12,Clc1cccc(C2Nc3cccc4cccc(c34)N2)c1,11.6% (inactive)
13,O=C(c1ccccc1)c1ccc(OCCCCN2CCCCC2)cc1,3.79% (inactive)
14,O=C(c1ccccc1)c1ccc(OCCCN2CCCC2)cc1,-9.38% (inactive)
15,Cc1nc(Nc2ccccc2)sc1C(=O)Nc1ccccc1,7.98% (inactive)
16,Cc1nc(Nc2c(Cl)cccc2Cl)sc1C(=O)Nc1ccccc1,12% (inactive)
17,CC(NC(=O)/C(C#N)=C/c1cccs1)c1ccccc1 (configuration not stated),-1.56% (inactive)
18,CCOCCN1CCN(c2nnc3n2-c2ccc(Cl)cc2C(c2ccccc2Cl)=NC3)CC1,4.83% (inactive)
19,Clc1ccc2c(c1)C(c1ccccc1Cl)=NCc1nnc(Br)n1-2,6.91% (inactive)
20,Cn1c(=O)c2c(nc(SCCN3CCOCC3)n2C)n(C)c1=O,1% (inactive)
21,O=C(CCc1ccc(Oc2cc([N+](=O)[O-])cc([N+](=O)[O-])c2)cc1)NC1CCCC1,30.8% (inactive)
22,O=C(c1ccc(Oc2ccc([N+](=O)[O-])cc2)cc1)N1CCCCCC1,20.3% (inactive)
23,Cc1cc(C)nc(OC(C(=O)O)C(OCC(C)C)(c2ccccc2)c2ccccc2)n1 (configuration not stated),-3.41% (inactive)

row,SMILES,inhibition
1,Cc1cccc(C(=O)NC2CC(C)(C)NC(C)(C)C2)c1,-6.34% (inactive)
2,Cc1ccc(S(=O)(=O)/N=C2/NC(=O)/C(=C/c3ccc(Br)o3)S2)cc1,-2.8% (inactive)
3,COC(=O)c1ccc(CSc2nnc(CNC(=O)c3ccccc3F)o2)o1,4.26% (inactive)
4,Cc1c(C2(O)CCCCC2)[nH]c2cc(C(F)(F)F)ccc12,15.3% (inactive)
5,CCc1c(C2(O)CCCCC2)[nH]c2ccc(C#N)cc12,5.4% (inactive)
6,Cc1nn(S(=O)(=O)c2ccc(C(C)C)cc2)c(C)c1S(=O)(=O)N1CCOCC1,-4.31% (inactive)
7,Cc1nn(CC(=O)NCCCN2C(C)CCCC2C)c(=O)c2cc3occc3n12 (configuration not stated),5.96% (inactive)
8,CCCc1nc([N+](=O)[O-])c(S(=O)(=O)c2ccccc2)n1CC(C)C,10% (inactive)
9,CCCn1c(CC)nc([N+](=O)[O-])c1Sc1ccc(C)cc1,-12% (inactive)
10,Cc1ccc(NC(=O)CN(C)C(=O)/C=C/c2ccc3c(c2)OCO3)cc1,6.72% (inactive)
11,CN(CC(=O)Nc1ccc(OC(F)(F)F)cc1)C(=O)/C=C/c1ccco1,5.57% (inactive)
12,CCCCc1c(O)nc(SCC(=O)N2CCCCC2)[nH]c1=O,17.7% (inactive)
13,COc1ccc(-c2nnc(SCC(=O)NC3CCCC3)n2C)cc1,-3.82% (inactive)
14,Cc1ccc(C(=O)/C=C/c2ccc3c(c2)OCO3)o1,1.84% (inactive)
15,Cc1ccc(C(=O)/C=C/c2ccccc2)o1,4.37% (inactive)
16,CC1CCCCN1S(=O)(=O)c1cccc2nonc12 (configuration not stated),-1.08% (inactive)
17,CCC(CC)NC(=O)c1cc2c(C)nn(Cc3ccccc3Cl)c2s1,-1.27% (inactive)
18,Cc1nn(Cc2ccccc2Cl)c2sc(C(=O)NC(C)(C)C)cc12,30.5% (inactive)
19,CCCNC(=O)CCNC(=O)c1ccc(C(C)(C)C)cc1,-4.92% (inactive)
20,CCCCNC(=O)CCNC(=O)c1ccc(C(C)(C)C)cc1,-8.34% (inactive)
21,O=C(CSc1nnc(-c2c[nH]c3ccccc23)o1)N(Cc1ccccc1)c1ccc(F)cc1,-6.56% (inactive)
22,Cc1nc(SCc2nc3ccccc3[nH]2)c2oc3ccc(Br)cc3c2n1,18% (inactive)
23,Cc1ccccc1CN1C(=O)[C@@H]2Cc3c([nH]c4ccccc34)C(C)(C)N2C1=O,8.29% (inactive)

row,SMILES,inhibition
1,Cc1ccccc1CN1C(=O)[C@H]2Cc3c([nH]c4ccccc34)C(C)(C)N2C1=O,-6.56% (inactive)
2,C/C=C(\C)C(=O)NCCN1C2=NC[C@H](C)N2C[C@@H]1Cc1ccc(OC)cc1,0.12% (inactive)
3,COc1ccc(-c2cc(C3CCN(c4ccc(C(C)=O)cc4[N+](=O)[O-])CC3)[nH]n2)cc1,2.56% (inactive)
4,CC(=O)c1ccc(N2CCC(c3cc(-c4ccc(Cl)cc4)n[nH]3)CC2)c([N+](=O)[O-])c1,-1.54% (inactive)
5,COc1ccc(OC)c(-c2cc(C3CCN(c4cc(Cl)nc(N)n4)CC3)[nH]n2)c1,-10.8% (inactive)
6,Nc1nc(Cl)cc(N2CCC(c3cc(-c4ccc(Cl)cc4)n[nH]3)CC2)n1,4.43% (inactive)
7,Cc1cc(OCC(=O)NCc2ccccn2)c2c(C)c(Cc3ccccc3)c(=O)oc2c1,3.29% (inactive)
8,O=C(CN(Cc1cccs1)C(=O)CN1C(=O)COc2ccccc21)NCc1ccco1,-10.2% (inactive)
9,COc1ccc(S(=O)(=O)N2CCN(C(=O)CCNC(=O)c3ccccc3Cl)CC2)cc1,-12.2% (inactive)
10,COc1cc(OC)nc(Oc2cc(/C=N/O)ccc2OC)n1,6.12% (inactive)
11,O=C(O)c1ccccc1NS(=O)(=O)c1ccc(NN=Cc2ccc(F)cc2)c([N+](=O)[O-])c1,9.86% (inactive)
12,OC1(c2ccc(F)cc2)CCN(Cc2nnnn2Cc2cccs2)CC1,5.23% (inactive)
13,O=C(O)CSc1nnnn1-c1ccc2c(c1)OCCO2,-0.83% (inactive)
14,CC(C)OC(=O)CSc1nnnn1-c1ccc2c(c1)OCCO2,-0.39% (inactive)
15,O=C(NCCC1=CCCCC1)C1CCN(S(=O)(=O)c2cccc(C(F)(F)F)c2)CC1,5.79% (inactive)
16,Cc1cc(C)nc(NC(=O)CSc2nn(-c3ccccc3)c(=S)s2)n1,-0.15% (inactive)
17,CCOC(=O)CSc1nn(C)c(=S)s1,0.33% (inactive)
18,CSc1nsc(SCCN2C(=O)c3ccccc3C2=O)n1,2.52% (inactive)
19,Nc1nnc(SCCN2C(=O)c3ccccc3C2=O)s1,-1.41% (inactive)
20,CCOC(=O)CSc1nnc(-c2ccccc2)c(=O)[nH]1,-2.8% (inactive)
21,CCOC(=O)CSc1snnc1C,-6.63% (inactive)
22,Cc1ccc(NC(=S)N(CCN(C)C)C(C)c2cccnc2)c(C)c1 (configuration not stated),4.11% (inactive)
23,COC(=O)c1cc(OC)c(OC)cc1NC(=O)c1c(-c2ccccc2Cl)noc1C,-3.97% (inactive)

row,SMILES,inhibition
1,Cc1ccc(-c2csc(NC(=O)c3ccccc3Cl)c2C(=O)O)cc1,13.9% (inactive)
2,CSc1cccc(NC(=O)C2C3C=CC4(O3)C2C(=O)N(CCCN2CCOCC2)C4C(=O)NC2CCCCC2)c1 (configuration not stated),3.36% (inactive)
3,O=C(c1ccccc1F)N1CCN(S(=O)(=O)c2ccc3ccccc3c2)CC1,7.72% (inactive)
4,COc1ccc(NS(=O)(=O)c2cc(NC(=O)C3CC3)ccc2N2CCCCC2)cc1,1.69% (inactive)
5,Cc1ccc2c(c1)c1c3n2CCN(C(=O)CN2CCN(C)CC2)C3CCC1 (configuration not stated),-3.37% (inactive)
6,CC(=O)N1CCn2c3c(c4cc(C)ccc42)CCCC31 (configuration not stated),4.84% (inactive)
7,CC(C)CCN1CCN(CC(c2ccccc2)c2ccccc2)CC1CCO (configuration not stated),-4.44% (inactive)
8,COCCn1c(=N)c(C(=O)NCc2ccco2)cc2c(=O)n3cc(C)ccc3nc21,0.47% (inactive)
9,Cc1ccc(Cn2c(=N)c(C(=O)NCc3ccco3)cc3c(=O)n4ccccc4nc32)cc1,4.13% (inactive)
10,COc1ccc(NC(=O)CN2CCN(c3nc(-c4ccc(F)cc4)cs3)CC2)c(OC)c1,8.68% (inactive)
11,O=[N+]([O-])c1ccc(F)c(N=Cc2ccc(Br)s2)c1,1.92% (inactive)
12,COc1ccc(-c2coc3cc(OC(=O)N4CCOCC4)ccc3c2=O)cc1,10.6% (inactive)
13,CCN(CC)C(=O)Oc1ccc2c(=O)c(-c3ccccc3)coc2c1,64.8% (inactive)
14,CCOc1ccc(N(CC(=O)Nc2cc(C)cc(C)c2)S(C)(=O)=O)cc1,7.61% (inactive)
15,N#C/C(=C/c1ccccc1[N+](=O)[O-])C(=O)NCc1ccco1,-4.24% (inactive)
16,CCCCSC1=NN1c1nc(N)nc(C)c1CC,-7.73% (inactive)
17,CC1CN(C(=O)c2cc([N+](=O)[O-])cc([N+](=O)[O-])c2)CC(C)O1 (configuration not stated),-5.16% (inactive)
18,CC1CN(C(=S)c2cccc([N+](=O)[O-])c2)CC(C)O1 (configuration not stated),-2.37% (inactive)
19,Cc1nn(CC(C)C(=O)N2CCN(S(=O)(=O)c3ccc(Cl)cc3)CC2)c(C)c1C (configuration not stated),-2.72% (inactive)
20,CCCCCCCCc1nc(SC(C)C(=O)O)n[nH]1 (configuration not stated),-1.56% (inactive)
21,COc1ccc(C2Nc3ccccc3NC3=C2C(=O)CC(C)(C)C3)c(OC)c1OC (configuration not stated),8.53% (inactive)
22,COc1ccc(NC(=O)c2ccc([N+](=O)[O-])o2)cc1,6.03% (inactive)
23,COc1ccc(-c2nnc(NC(=O)CS(=O)(=O)c3ccc(F)cc3)o2)c(OC)c1,7.17% (inactive)
